Experiment in all cases: NCI-60 one-dose screen, 48 h (100 = growth as untreated, 0 = no growth, -100 = all killed)
Common to all, as to conditions: 10 µM unless noted

Assay [1] deals with HCT-15 colon.
Assay [2] concerns HT29 colon.
In assay [3] the test system is SNB-75 CNS.
In assay [4] the test system is SNB-19 CNS.
Assay [5] concerns U251 CNS.
In assay [6] the test system is PC-3 prostate.
In assay [7] the test system is UACC-62 melanoma.
Assay [8] concerns LOX IMVI melanoma.
Assay [9] concerns SK-MEL-28 melanoma.
Assay [10] deals with SK-MEL-2 melanoma.
Assay [11] deals with EKVX NSCLC.
Assay [12] concerns SN12C renal.
Assay [13] has as its system UO-31 renal.
Assay [14] concerns TK-10 renal.
Assay [15] has as its system ACHN renal.
The subject of assay [16] is CAKI-1 renal.
The test system of assay [17] is A498 renal.
For assay [18], the system named is CCRF-CEM leukemia.
In assay [19] the test system is MOLT-4 leukemia.
In assay [20] the test system is SK-MEL-5 melanoma.

Compounds without any hit were thinned out: in the full panel of roughly 83,000, 20% have a hit.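 Growth was measured after 48 h exposure to one concentration of compound in 96-well plates. Values under 10 count as active.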 Values without a mark were called inactive. Activity calls are given as the source filed them.

Regarding `Cc1cc(NC(=O)COC(=O)c2sc3cc(F)ccc3c2Cl)no1`, the growth in [1] is 106%; in assay [2] it was 114%; in assay [3] it was 104%; in assay [4] it was 103%; in assay [5] it was 106%; in [6] it was 101%. In addition, the growth in assay [7] is 90.2%; in [8] it was 103%; in [9], 121%; in [10], 44.8%; in assay [11] it was 105%; in assay [12], 107%. Moreover, the growth in [13] was 39.2%; in [14], 125%; in assay [15] it was 106%; in assay [16], 110%; in assay [17], 103%; in assay [18], 66.9%. The growth in [19] was 108%.
For `CCCCCCCCCCCCCCCCCCOc1cccc(CCOP(=O)(O)OCC[N+](C)(C)C)c1`, the growth in [1] is 87%; in [2] it was 73.7%; in assay [3] it was 83.1%; in assay [4], 83.6%; in [5], 67.7%; in assay [6], 2.55% (active). Also, the growth in assay [7] was 85.2%; in [8], 77.3%; in assay [9], 94.2%; in [10], 90.4%; in assay [11], 97%; in assay [12] it was 91.1%. Further, the growth is 91.5% in [13]; 36.5% in [14]; 95.8% in assay [15]; 55.3% in assay [16]; 99.2% in assay [17]; 104% in assay [19].
Turning to `O=C(c1ccccc1)C(Cl)C(Cl)c1ccccc1` (stereo not given), the growth was -7.84% (active) in assay [1]; 20.4% in assay [2]; 70.7% in assay [3]; 92% in assay [4]; 78% in assay [5]; 83% in assay [6]. The growth in [7] is 0.557% (active); in [8], -64.9% (active); in assay [9] it was 67.3%; in [10], 96.3%; in assay [11] it was 79%; in assay [12], -13.9% (active). Further, the growth was -50.5% (active) in [13]; -8.89% (active) in assay [14]; -71.5% (active) in assay [15]; 38% in assay [16]; 25.9% in [19].
For the compound `O=C1c2ccccc2C(=O)c2c1oc1oc3c(c(=O)c21)c(=O)n(-c1ccccc1)c1ccccc31`, the growth was 66.6% in [1]; 84.2% in assay [2]; 31.8% in assay [3]; 27.9% in assay [4]; 21.1% in assay [5]; 34.2% in assay [6]. Besides, the growth in [20] was 17.7%; in assay [7] it was 13.2%; in assay [8], 43%; in assay [10], 23.1%; in [12], 97.7%; in [13] it was 49.2%. Also, the growth in [14] was 64.2%; in [15], 28.5%; in assay [16] it was 69.2%; in [18], 17.8%.
With `O=C1CCC/C=C\C[C@H]2C=CC(=O)/C2=C/C[C@H](C/C=C\CC(F)(F)F)O1`, the growth in assay [1] is -5.57% (active); in [2] it was -28.9% (active); in [3], 68.7%; in assay [4], 11.3%; in assay [5], -65.5% (active); in assay [6] it was -42.5% (active). Further, the growth in assay [7] is -12.1% (active); in assay [8], -88.2% (active); in assay [9], -28.6% (active); in assay [10], -20.9% (active); in assay [11], -17.7% (active); in assay [12], -6.43% (active). In addition, the growth in [13] is -93% (active); in [14] it was -33.6% (active); in assay [15] it was -84.8% (active); in [16] it was 16%; in [17], -75.2% (active); in assay [18], -5.64% (active). Moreover, the growth in assay [19] is -0.696% (active).
For `CC(=O)Nc1nc(C(=O)N2N=C(C)/C(=C/c3ccccc3)C2=O)cs1`, the growth in assay [1] was 105%; in [2], 97.5%; in assay [3], 95.5%; in assay [4] it was 103%; in assay [5], 104%; in assay [6] it was 97.7%. The growth is 114% in assay [7]; 98.7% in assay [8]; 121% in assay [9]; 94.6% in [10]; 109% in assay [12]; 80.9% in [13]. The growth is 107% in assay [14]; 99.9% in assay [15]; 98.9% in [16]; 98.7% in assay [18]; 95.8% in assay [19].
Take `COc1cc(NC(=O)c2cc3ccccc3nc2Nc2ccc(F)cc2)cc(OC)c1OC`: the growth in [1] is 31.8%; in [2], 69.3%; in assay [3], 60.7%; in assay [4] it was 61.1%; in assay [5], 35.3%; in assay [6], 13.2%. Further, the growth in assay [20] is -13.8% (active); in [7], 37.5%; in assay [8], 32.6%; in assay [10] it was 63.4%; in assay [12], 62.3%; in assay [13], 46.7%. For the same compound, the growth in [14] is 65.3%; in [15], 42.9%; in assay [16], 52.4%; in assay [18], 42.1%; in assay [19], 12.4%.
Turning to `COc1ccc(OC)c(-c2ccc(-c3ccccc3N)c3[nH]c4ccccc4c23)c1`, the growth in [1] was 88.3%; in [2], 63.4%; in [3] it was 89.7%; in assay [4], 89.1%; in assay [5], 77.9%; in assay [6], 59%. The growth was 64.4% in assay [7]; 84% in assay [8]; 107% in [9]; 77.1% in assay [10]; 87.6% in [12]; 58.4% in assay [13]. Moreover, the growth in assay [14] is 103%; in assay [15] it was 80.7%; in [16] it was 73%; in assay [18] it was 103%; in assay [19] it was 56.4%.
In the case of `COc1ccc(/C=C2\Oc3cc(OCCN4CCCC4)ccc3C2=O)c(OC)c1`, the growth in assay [1] was 80.2%; in assay [2], 17.6%; in assay [3], 93.2%; in [4], 92.2%; in assay [5] it was 76.5%; in [6], 84.9%. The growth is 101% in assay [7]; 81.2% in [8]; 96.9% in assay [9]; 101% in assay [10]; 98.1% in [11]; 92.2% in assay [12]. Further, the growth in assay [13] was 81.2%; in assay [14], 115%; in [15], 95.7%; in assay [16], 92.4%; in assay [17], 88.5%; in assay [19], 86.7%.
On to `Clc1nc(-c2cccnc2)nc2sc3c(c12)CCCCCC3`, for which the growth in assay [1] was 98.9%; in assay [2], 100%; in [3], 91.3%; in assay [4], 96.2%; in assay [5], 91.3%; in assay [6], 94.7%. In addition, the growth in [7] was 91.3%; in assay [8], 100%; in assay [9], 104%; in assay [10], 105%; in [12], 99.6%; in [13], 101%. Also, the growth is 103% in [14]; 105% in assay [15]; 93.8% in [16]; 94.1% in assay [17]; 83.4% in assay [18]; 90% in assay [19].
On to `O=C(Nc1ccc(F)cc1)c1cc([N+](=O)[O-])ccc1O`, for which the growth in assay [1] is 68.1%; in [2], 61.7%; in [3] it was 78.1%; in assay [4], 70.9%; in [5], 61.6%; in [6] it was 54.7%. Further, the growth in [7] is 36.8%; in assay [8], 56.3%; in [9] it was 55.9%; in assay [10], 37%; in assay [11], 77%; in [12], 82.4%. Moreover, the growth is 58.9% in [13]; 81.6% in assay [14]; 73.2% in [15]; 67.1% in assay [16]; 25.5% in assay [17]; 59.5% in assay [18]. Further, the growth in assay [19] was 63.3%.
Turning to `COc1cc(CNC(=O)CCSc2nc3ccccc3c(=O)n2Cc2cc(OC)c(OC)c(OC)c2)cc(OC)c1OC`, the growth in assay [1] is 17.7%; in [2], 12.9%; in assay [3], 17.9%; in [4], 56%; in [5], 38.3%; in [6] it was 49.5%. The growth in [7] was 36.3%; in assay [8] it was 44.6%; in assay [9], 55.8%; in assay [10] it was -9.25% (active); in assay [12], 50.7%; in assay [13] it was 47.2%. The growth in assay [14] is 62%; in assay [15] it was 48.9%; in assay [16], 34.3%; in [17], 21.7%; in assay [18], 35.5%; in [19], 18.8%.
Take `COc1ccc2c(c1)C(=O)/C(=C/c1ccc(O)cc1)O2`: the growth in assay [1] was 52.1%; in assay [2] it was 90.1%; in assay [3] it was 67.5%; in [4], 89.3%; in [5] it was 92.9%; in [6] it was 39.6%. Further, the growth was 77.1% in assay [7]; 45.5% in assay [8]; 92.6% in assay [9]; 81.2% in [10]; 76.8% in assay [12]; -97.4% (active) in assay [13]. Further, the growth is 75.1% in [14]; 96.4% in assay [15]; 71.8% in assay [16]; 94.8% in assay [17]; 104% in assay [18].
Regarding `CCOC(=O)C1=C(CSC(=S)N(C2CCCCC2)C2CCCCC2)N(C)C(=O)NC1c1ccccc1` (stereo not given), the growth in [1] was 39.6%; in assay [2] it was 22%; in [3] it was 71.8%; in assay [4], 49.2%; in [5] it was 39.5%; in [6], 21.6%. Also, the growth in assay [20] was 14.7%; in assay [7], 46.1%; in assay [8], 33%; in [10], 55.6%; in assay [12], 71.2%; in [13], 44.5%. Also, the growth in [14] was 74%; in [15], 37.8%; in [16], 25.4%; in assay [18], 35.3%; in assay [19] it was 28.2%.
For the compound `CC/C=C\C/C=C\C[C@H](O)C/C=C1/C(=O)C=C[C@H]1C/C=C\CCC(=O)OC`, the growth in [1] was -13.3% [8.25 µM] (active); in [2], 2.84% [8.25 µM] (active); in assay [3], 75.2% [8.25 µM]; in assay [4], 62.4% [8.25 µM]; in assay [5], 15% [8.25 µM]; in assay [6], 20.1% [8.25 µM]. Further, the growth in assay [7] was 4.47% [8.25 µM] (active); in assay [8], -71.8% [8.25 µM] (active); in assay [9] it was 22.5% [8.25 µM]; in assay [10] it was 65.6% [8.25 µM]; in [11], 39% [8.25 µM]; in assay [12], 1.16% [8.25 µM] (active). Besides, the growth in [13] was 48.1% [8.25 µM]; in assay [14], 58.7% [8.25 µM]; in [15] it was 26.9% [8.25 µM]; in [16], 55.3% [8.25 µM]; in [18], -1.3% [8.25 µM] (active); in assay [19], 32.7% [8.25 µM].

These data come from PubChem BioAssay (NCI).
